From PubChem BioAssay
Active and inactive are the calls of the source.

Assays:
[1] = system: PRMT1 (protein arginine N-methyltransferase 1); assay: small molecules binding arginine methyltransferase PRMT1 – biochemical, small-molecule microarray, 635 nm fluorescence, primary screen (AID 1088); conditions: higher = more signal;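 also: binding of Prmt1 protein to compounds spotted on small-molecule microarray slides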
[2] = growth effects on S. cerevisiae YJM789 – YJM789 clinical isolate, OD600, 24 h, basal, primary screen (AID 1089); conditions: higher = more signal, called active from +8 up or from −8 down;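 also: growth of clinical yeast isolate S. cerevisiae YJM 789 seeded 1000 cells per well; test concentration not given here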
[3] = S. pombe growth modifiers, basal conditions – strain 972, OD600, 24 h, no modulator, primary screen (AID 1090);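 also: basal condition with compound alone and no growth modifier present; test concentration not given here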; conditions: S. pombe 972 growth, higher = more signal, called active from +8 up or from −8 down
[4] = budding yeast growth modifiers under rapamycin – strain BY4716, OD600, 96 h, primary screen (AID 1091); also: test concentration not given here; conditions: S. cerevisiae BY4716 + rapamycin, higher = more signal, called active from +8 up or from −8 down
[5] = biological target: Torsin-1A-interacting protein 2 (Homo sapiens) (UniProt Q8NFQ8); assay: small molecules binding lysate-expressed LULL1 – cell lysate, human LULL1 lysate, 635/667 nm fluorescence, primary screen (AID 1092); conditions: small-molecule microarray, hLULL1 lysate binding, 635 nm fluorescence; higher = more signal;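 also: probe is lysate of COS7 cells overexpressing human LULL1; score merges per-feature 667 nm fluorescence with signal-to-noise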
Sequence of Torsin-1A-interacting protein 2 (Homo sapiens) (Q8NFQ8 whole entry, looked up): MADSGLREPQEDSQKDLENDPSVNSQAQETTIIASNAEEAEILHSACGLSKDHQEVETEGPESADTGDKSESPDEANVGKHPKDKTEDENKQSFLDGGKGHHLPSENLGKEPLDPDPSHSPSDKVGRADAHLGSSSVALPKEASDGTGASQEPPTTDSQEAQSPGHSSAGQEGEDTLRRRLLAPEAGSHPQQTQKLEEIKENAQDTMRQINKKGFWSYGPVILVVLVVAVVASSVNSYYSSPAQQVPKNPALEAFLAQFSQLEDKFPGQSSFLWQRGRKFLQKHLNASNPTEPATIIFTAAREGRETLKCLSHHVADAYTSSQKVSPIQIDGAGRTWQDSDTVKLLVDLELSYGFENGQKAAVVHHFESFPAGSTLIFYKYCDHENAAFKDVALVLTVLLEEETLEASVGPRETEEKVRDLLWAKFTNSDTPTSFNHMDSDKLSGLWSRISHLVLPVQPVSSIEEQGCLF

[6] = optical density change of DRC41 E. coli – strain DRC41, OD650, 24 h, E. coli filamentation project, primary screen (AID 1093);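 also: MC1000 strain lacking acrAB efflux and sulA so SOS filamentation is blocked; test concentration not given here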; conditions: E. coli DRC41 growth, higher = more signal, called active from +8 up or from −8 down
[7] = probe aLefty2 binding to arrayed compounds – biochemical, biotinylated probe, 635/667 nm fluorescence, primary screen (AID 1094); conditions: small-molecule microarray, higher = more signal;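 also: score merges spot fluorescence near 667 nm with spot signal-to-noise ratio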
[8] = system: Noggin (protein binding on small-molecule microarray); assay: small molecules binding Noggin protein – biochemical, 635/667 nm fluorescence, primary screen (AID 1095); conditions: 635 nm fluorescence, higher = more signal;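 also: score merges 667 nm feature fluorescence with signal to noise over triplicate slides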
[9] = biological target: Neurogenic locus notch homolog protein 3 (Homo sapiens) (UniProt Q9UM47); assay: small molecules binding NOTCH3 protein – biochemical, 635/667 nm fluorescence, primary screen (AID 1096); conditions: small-molecule microarray, 635 nm fluorescence, higher = more signal
Sequence of Neurogenic locus notch homolog protein 3 (Homo sapiens) (Q9UM47 whole entry, looked up): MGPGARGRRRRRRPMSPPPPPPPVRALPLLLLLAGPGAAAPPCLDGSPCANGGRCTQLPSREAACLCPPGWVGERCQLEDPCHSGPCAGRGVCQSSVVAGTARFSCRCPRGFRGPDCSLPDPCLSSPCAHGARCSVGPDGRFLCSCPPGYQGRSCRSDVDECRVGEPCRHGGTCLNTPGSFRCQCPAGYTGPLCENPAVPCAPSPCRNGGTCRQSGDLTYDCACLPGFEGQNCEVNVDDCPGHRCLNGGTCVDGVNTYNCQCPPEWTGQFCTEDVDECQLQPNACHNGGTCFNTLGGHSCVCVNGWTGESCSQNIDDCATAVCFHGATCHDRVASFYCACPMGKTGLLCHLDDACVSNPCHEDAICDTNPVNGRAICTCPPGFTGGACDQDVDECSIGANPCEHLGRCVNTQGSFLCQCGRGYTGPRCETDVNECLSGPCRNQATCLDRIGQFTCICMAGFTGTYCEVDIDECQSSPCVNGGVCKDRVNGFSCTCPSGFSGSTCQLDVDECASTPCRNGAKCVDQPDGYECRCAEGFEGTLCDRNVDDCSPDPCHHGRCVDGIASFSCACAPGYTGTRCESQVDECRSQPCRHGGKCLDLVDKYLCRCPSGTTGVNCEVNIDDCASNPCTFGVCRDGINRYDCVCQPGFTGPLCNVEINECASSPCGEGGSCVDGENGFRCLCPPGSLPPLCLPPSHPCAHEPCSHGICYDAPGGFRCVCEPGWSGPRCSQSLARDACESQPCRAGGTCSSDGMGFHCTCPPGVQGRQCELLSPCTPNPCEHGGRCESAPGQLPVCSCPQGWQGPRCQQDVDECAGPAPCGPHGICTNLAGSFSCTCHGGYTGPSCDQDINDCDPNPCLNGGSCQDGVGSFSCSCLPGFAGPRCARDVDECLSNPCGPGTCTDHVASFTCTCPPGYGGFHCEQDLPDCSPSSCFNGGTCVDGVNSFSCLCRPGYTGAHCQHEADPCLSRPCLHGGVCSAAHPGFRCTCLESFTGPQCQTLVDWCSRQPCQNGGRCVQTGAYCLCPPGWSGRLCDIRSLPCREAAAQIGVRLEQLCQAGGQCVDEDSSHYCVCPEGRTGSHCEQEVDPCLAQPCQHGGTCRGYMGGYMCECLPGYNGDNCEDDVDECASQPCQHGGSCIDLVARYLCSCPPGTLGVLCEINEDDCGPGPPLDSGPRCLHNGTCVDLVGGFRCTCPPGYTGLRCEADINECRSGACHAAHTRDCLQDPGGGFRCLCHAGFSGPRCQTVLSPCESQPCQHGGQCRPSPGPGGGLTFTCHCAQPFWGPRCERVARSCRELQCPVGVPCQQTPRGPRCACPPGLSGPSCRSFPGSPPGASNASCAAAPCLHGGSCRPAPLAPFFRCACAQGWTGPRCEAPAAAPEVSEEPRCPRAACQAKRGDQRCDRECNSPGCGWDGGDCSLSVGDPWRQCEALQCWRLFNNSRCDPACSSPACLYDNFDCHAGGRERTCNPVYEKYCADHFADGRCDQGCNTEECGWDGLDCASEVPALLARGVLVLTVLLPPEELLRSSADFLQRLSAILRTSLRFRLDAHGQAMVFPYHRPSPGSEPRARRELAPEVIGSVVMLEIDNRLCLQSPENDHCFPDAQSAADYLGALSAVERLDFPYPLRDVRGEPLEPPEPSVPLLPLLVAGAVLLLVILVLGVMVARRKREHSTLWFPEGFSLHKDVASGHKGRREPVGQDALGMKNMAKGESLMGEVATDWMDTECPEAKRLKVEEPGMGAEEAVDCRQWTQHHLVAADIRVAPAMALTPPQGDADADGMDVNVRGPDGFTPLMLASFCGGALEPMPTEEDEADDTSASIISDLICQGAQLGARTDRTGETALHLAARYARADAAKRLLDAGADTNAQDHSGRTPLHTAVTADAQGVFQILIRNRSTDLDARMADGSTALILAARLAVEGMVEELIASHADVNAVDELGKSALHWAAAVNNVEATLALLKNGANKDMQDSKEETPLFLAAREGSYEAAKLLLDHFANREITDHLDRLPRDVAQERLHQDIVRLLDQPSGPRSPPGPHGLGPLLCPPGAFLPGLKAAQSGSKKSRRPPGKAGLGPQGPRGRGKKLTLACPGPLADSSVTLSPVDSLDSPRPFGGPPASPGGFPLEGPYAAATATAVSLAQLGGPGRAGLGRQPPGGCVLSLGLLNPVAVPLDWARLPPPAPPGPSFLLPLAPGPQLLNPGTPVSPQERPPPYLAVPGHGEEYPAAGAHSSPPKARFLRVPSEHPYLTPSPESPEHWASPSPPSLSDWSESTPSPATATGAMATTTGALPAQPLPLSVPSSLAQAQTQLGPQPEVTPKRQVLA

[10] = probe aEGFR binding to arrayed compounds – biochemical, biotinylated probe, 635/667 nm fluorescence, primary screen (AID 1097); conditions: small-molecule microarray, higher = more signal;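 also: probe is a biotinylated anti-EGFR antibody binding compounds printed on slides; score combines fluorescence near 667 nm and signal to noise of each spot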
[11] = system: Plasmodium falciparum Sir2 (PF13_0152, Sir2A); assay: Plasmodium falciparum Sir2A binding compounds – biochemical, small-molecule microarray, 635 nm fluorescence, primary screen (AID 1098); conditions: fluorescence 635 nm, higher = more signal;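 also: score merges spot fluorescence intensity with its signal-to-noise ratio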
[12] = probe aDKK1 binding to arrayed compounds – biochemical, biotinylated probe, 635/667 nm fluorescence, primary screen (AID 1099); conditions: small-molecule microarray, higher = more signal;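 also: score merges 667nm spot fluorescence with signal to noise across triplicate slides; reference of the scale not given here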
[13] = probe aCHRDL2 binding to arrayed compounds – biochemical, biotinylated probe, 635/667 nm fluorescence, primary screen (AID 1100); conditions: small-molecule microarray, higher = more signal
[14] = change in splice reporter luminescence, either direction, cell-based, HEK293, spliceosome inhibition project, primary screen (AID 1101); conditions: HEK293 splicing luciferase reporter, 24 h, higher = more signal, called active from +8 up or from −8 down;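 also: HEK293 cells carrying a splicing-competent luciferase reporter gene; test concentration not given here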
[15] = biological target: Fibroblast growth factor 10 (Homo sapiens) (UniProt O15520); assay: compounds binding fibroblast growth factor 10 – biochemical, small-molecule microarray, 635 nm fluorescence, primary screen (AID 1102); conditions: FGF10 binding, fluorescence 635 nm, higher = more signal
Sequence of Fibroblast growth factor 10 (Homo sapiens) (O15520 whole entry, looked up): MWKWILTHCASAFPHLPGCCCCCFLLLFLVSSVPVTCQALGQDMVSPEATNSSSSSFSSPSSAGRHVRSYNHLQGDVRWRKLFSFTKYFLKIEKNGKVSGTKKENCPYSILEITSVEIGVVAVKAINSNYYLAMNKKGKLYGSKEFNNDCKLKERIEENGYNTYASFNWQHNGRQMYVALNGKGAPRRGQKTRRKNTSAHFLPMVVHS

[16] = system: glycogen synthase kinase-3 (GSK3A per assay name; protocol says GSK3B); assay: compounds binding glycogen synthase kinase-3 – biochemical, small-molecule microarray, 635 nm fluorescence, GSK3A, primary screen (AID 1103); conditions: fluorescence 635 nm, higher = more signal; also: the record names both GSK3A and GSK3B
[17] = biological target: Epidermal growth factor receptor (Homo sapiens) (UniProt P00533); assay: compounds binding epidermal growth factor receptor – biochemical, small-molecule microarray, 635 nm fluorescence, primary screen (AID 1104); conditions: EGFR binding, higher = more signal;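 also: score merges 667 nm emission intensity with spot signal to noise over triplicate slides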
Sequence of Epidermal growth factor receptor (Homo sapiens) (P00533 whole entry, looked up): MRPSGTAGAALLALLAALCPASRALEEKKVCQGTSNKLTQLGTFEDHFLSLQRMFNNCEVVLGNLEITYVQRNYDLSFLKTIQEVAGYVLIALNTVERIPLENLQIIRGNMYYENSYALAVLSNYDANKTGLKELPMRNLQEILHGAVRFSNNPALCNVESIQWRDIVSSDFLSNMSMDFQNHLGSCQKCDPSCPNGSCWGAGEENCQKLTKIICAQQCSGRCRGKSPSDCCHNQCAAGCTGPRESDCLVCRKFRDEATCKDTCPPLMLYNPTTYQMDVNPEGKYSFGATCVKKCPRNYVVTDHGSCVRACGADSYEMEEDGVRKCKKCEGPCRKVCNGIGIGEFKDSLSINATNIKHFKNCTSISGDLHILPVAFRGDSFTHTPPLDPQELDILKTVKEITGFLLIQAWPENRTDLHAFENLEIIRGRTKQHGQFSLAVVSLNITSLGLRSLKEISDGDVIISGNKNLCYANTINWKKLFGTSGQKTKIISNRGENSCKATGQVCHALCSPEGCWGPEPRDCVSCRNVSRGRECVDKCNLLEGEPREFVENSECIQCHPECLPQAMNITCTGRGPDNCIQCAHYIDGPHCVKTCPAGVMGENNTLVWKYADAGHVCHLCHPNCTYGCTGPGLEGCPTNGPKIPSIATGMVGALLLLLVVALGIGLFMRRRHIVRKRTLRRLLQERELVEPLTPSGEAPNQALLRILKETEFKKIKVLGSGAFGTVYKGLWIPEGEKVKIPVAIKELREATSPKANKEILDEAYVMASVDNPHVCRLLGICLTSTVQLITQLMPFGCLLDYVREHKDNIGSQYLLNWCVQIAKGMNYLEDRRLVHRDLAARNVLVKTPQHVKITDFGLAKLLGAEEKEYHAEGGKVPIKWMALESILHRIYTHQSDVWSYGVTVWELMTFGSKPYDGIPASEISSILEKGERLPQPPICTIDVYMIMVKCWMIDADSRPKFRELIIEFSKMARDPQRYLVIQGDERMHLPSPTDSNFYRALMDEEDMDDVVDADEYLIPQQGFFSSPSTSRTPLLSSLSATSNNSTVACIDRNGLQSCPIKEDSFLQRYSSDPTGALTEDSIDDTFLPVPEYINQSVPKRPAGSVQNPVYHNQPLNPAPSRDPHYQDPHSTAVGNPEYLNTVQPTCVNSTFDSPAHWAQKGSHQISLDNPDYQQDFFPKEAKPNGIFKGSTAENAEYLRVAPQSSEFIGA

[18] = biological target: Follistatin-related protein 3 (Homo sapiens) (UniProt O95633); assay: compounds binding follistatin-related protein 3 – biochemical, small-molecule microarray, 635 nm fluorescence, primary screen (AID 1105); conditions: FSTL3 binding, higher = more signal;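 also: score merges emission near 667 nm and signal to noise per printed spot across three slides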
Sequence of Follistatin-related protein 3 (Homo sapiens) (O95633 whole entry, looked up): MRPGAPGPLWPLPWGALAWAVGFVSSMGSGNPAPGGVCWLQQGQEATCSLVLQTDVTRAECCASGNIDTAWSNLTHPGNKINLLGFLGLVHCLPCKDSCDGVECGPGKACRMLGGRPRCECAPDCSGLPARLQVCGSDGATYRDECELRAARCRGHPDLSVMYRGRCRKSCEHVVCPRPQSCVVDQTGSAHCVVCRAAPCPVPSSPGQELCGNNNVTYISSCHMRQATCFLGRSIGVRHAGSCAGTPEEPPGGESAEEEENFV

[19] = biological target: Dickkopf-related protein 1 (Homo sapiens) (UniProt O94907); assay: small molecules binding DKK1 protein – biochemical, small-molecule microarray, 635 nm fluorescence scan, primary screen (AID 1106); conditions: higher = more signal;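 also: score merges emission near 667 nm with signal to noise over three replicate slides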
Sequence of Dickkopf-related protein 1 (Homo sapiens) (O94907 whole entry, looked up): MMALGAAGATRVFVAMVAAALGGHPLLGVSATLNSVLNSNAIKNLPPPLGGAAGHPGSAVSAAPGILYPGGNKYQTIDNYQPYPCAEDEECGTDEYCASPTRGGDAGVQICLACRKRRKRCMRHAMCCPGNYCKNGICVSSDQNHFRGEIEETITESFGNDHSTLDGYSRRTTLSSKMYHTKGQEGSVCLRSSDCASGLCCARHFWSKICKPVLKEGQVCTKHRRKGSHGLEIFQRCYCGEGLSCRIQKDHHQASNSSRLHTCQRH

[20] = system: Inhibin beta A chain (activin A); assay: small molecules binding activin A – biochemical, small-molecule microarray, 635 nm fluorescence scan, primary screen (AID 1107); conditions: INHBA, higher = more signal;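 also: mouse activin A protein probed at 4.33 µg/mL on printed slides; score merges bound-protein fluorescence near 667 nm with spot signal-to-noise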

Structure (SMILES) | composite z-score [1] | z-score [2] | z-score [3] | z-score [4] | composite z-score [5] | z-score [6] | composite z-score [7] | composite z-score [8] | composite z-score [9] | composite z-score [10] | composite z-score [11] | composite z-score [12] | composite z-score [13] | z-score [14] | composite z-score [15] | composite z-score [16] | composite z-score [17] | composite z-score [18] | composite z-score [19] | composite z-score [20]
C#CCCCON=C1[C@H]2CCn3c(=O)n(Cc4cc5c(cc4Cl)OCO5)c(=O)n3[C@H]2[C@H](O)[C@@H]2O[C@H]12 | 0.0698 | 0.842 (inactive) | 1.28 (inactive) | 1.63 (inactive) | 0.0322 | 0.314 (inactive) | 0.147 | 0.508 | 0.836 | -0.191 | 0.216 | -0.23 | -0.648 | -0.0845 (inactive) | 0.914 | 0.557 | 0.664 | 0.641 | 0.541 | 0.0951
CO[C@@H]1[C@H](O)CO[C@H]1C=Cc1ccccc1 | 0.524 | 0.335 (inactive) | -1.14 (inactive) | -0.376 (inactive) | 0.363 | 0.447 (inactive) | -0.0895 | 0.396 | 0.0872 | -0.0581 | 1.55 | -0.261 | -0.41 | -0.0979 (inactive) | 0.961 | -0.135 | 0.0571 | 0.211 | 0.365 | 0.512
CCOC(=O)[C@H](Cc1ccccc1)NC(=O)CCC1CC(OC(=O)NCc2cccc3ccccc23)CC2(CCCC(COC(=O)NCC3CCCCC3)O2)O1 (stereo not given in full) | 1.41 | -0.617 (inactive) | -0.174 (inactive) | -0.445 (inactive) | 1.4 | -0.448 (inactive) | -0.117 | 0.926 | 1.14 | -0.0381 | 0.889 | -0.21 | -0.53 | -0.815 (inactive) | 0.781 | 0.805 | 0.604 | 0.872 | 0.795 | 0.381
C[C@H]1C=CCC(=O)OC[C@H](C)C(=O)N2CCC[C@H]2C(=O)OC1 | 1.54 | 0.94 (inactive) | 0.499 (inactive) | -0.0933 (inactive) | -1.44 | 0.0085 (inactive) | -0.228 | 2.09 | 0.373 | 0.177 | 1.01 | -0.235 | -1.53 | -0.0436 (inactive) | 1.47 | 1.29 | 1.73 | 1.48 | 2.11 | -0.626
CC(CCN1CCCc2nc(C)c(C)cc21)=NO[C@H](C)c1cn([C@H](CO)Cc2ccccc2)nn1 | 1.56 | 1.09 (inactive) | 0.374 (inactive) | 0.399 (inactive) | 0.894 | -0.748 (inactive) | -0.0441 | 0.633 | 1.01 | 0.0386 | 0.721 | -0.319 | -0.395 | 0.407 (inactive) | 0.59 | 0.605 | 0.596 | 0.761 | 0.935 | 1.11
CC(CCC(=O)OC[C@H]1O[C@H](C#Cc2ccccc2)C=C[C@@H]1Oc1ccc(C)cc1)=NO[C@@H](C)c1cc(-c2c(C)cc(C)cc2C)no1 | -0.187 | 0.914 (inactive) | 0.811 (inactive) | 0.361 (inactive) | 0.226 | -0.318 (inactive) | -0.328 | -0.199 | -1.12 | -0.296 | 0.199 | -0.293 | -0.0256 | 0.0536 (inactive) | -1.43 | -1.48 | -0.983 | -1.27 | -0.465 | 0.486
O=C1C=C[C@@H](O)[C@@H]2[C@@H]3C(=O)N(Cc4ccccc4)C(=O)[C@@H]3CC[C@@H]12 | -0.136 | 0.0129 (inactive) | -0.676 (inactive) | -0.795 (inactive) | 0.0218 | 0.575 (inactive) | -0.147 | 0.562 | 0.798 | -0.104 | 0.295 | -0.262 | -0.684 | -0.71 (inactive) | 0.659 | 0.653 | 0.552 | 0.353 | 0.232 | 0.181
Cc1ccc2[nH]c3nc(CCCn4ccnc4-c4ccccc4)nnc3c2c1 | 0.842 | 0.324 (inactive) | 0.0855 (inactive) | -0.425 (inactive) | 1.38 | 1.13 (inactive) | 0.504 | 0.385 | 1.12 | -0.009 | 0.663 | -0.28 | -0.0165 | -0.128 (inactive) | 0.632 | 1.22 | 0.32 | 1.31 | 0.869 | -0.739
COc1ccc(COC(=O)NN=C2C[C@@H](O)[C@@H](O)[C@@H]3[C@@H]4C(=O)N([C@@H](C)c5ccccc5)C(=O)[C@@H]4CC[C@@H]23)cc1 | -0.0948 | -0.735 (inactive) | 0.207 (inactive) | -0.206 (inactive) | -0.0022 | 0.918 (inactive) | 0.0378 | 0.574 | 0.128 | -0.103 | 0.397 | 0.0429 | -0.305 | 0.158 (inactive) | 0.132 | -0.111 | 0.362 | 0.192 | 0.244 | 0.878
C[C@@H]1CC[C@H]2C(=O)OC(Cc3ccccc3)CN2[C@H]1c1ccc(Br)cc1 (stereo not given in full) | 1.28 | 0.127 (inactive) | -6.77 (inactive) | -0.624 (inactive) | 1.18 | 0.823 (inactive) | -0.0923 | 0.151 | 0.0343 | -0.133 | 0.413 | -0.193 | -0.312 | 0.264 (inactive) | 0.524 | 0.255 | 0.0012 | 0.141 | -0.0094 | 0.445
